# CRFR2-BP antag: antagonists of CRF-binding protein/CRF-R2 receptor complex. HEK293 CRF-R2/CRF-BP, CRF-induced calcium fluorescence. inhibition, % at 11.8 µM. actives 0.59% (n = 350,000). AID 588475;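 active = inhibition of the ligand-induced calcium signal above about 50% at the single tested concentration, limit read from the data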
# ANO1 activ: activators or potentiators of mouse TMEM16A chloride channel | Q8BHY3 | HEK293 TMEM16A/YFP-H148Q/I152L, iodide quench fluorescence; hits give low values | B-score at 10 µM | actives 0.3% (n = 340,000) | AID 623877;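 active = fluorescence-ratio B-score plate-corrected deviation score at least 3 library SD below zero, with starting fluorescence score within 5 deviations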;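 note: channel opened by trigger with iodide after compound preincubation; score built on the fluorescence ratio of max minus min over baseline; more negative score means more quench and so TMEM16A activation or potentiation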
# CRFR2-BP ag: agonists of human CRF-binding protein/CRF-R2 receptor complex; HEK293 CRF-R2/CRF-BP, calcium dye fluorescence (FLIPR); percent of saturating CRF peptide response; activation, % at 13.2 µM; actives 0.46% (n = 350,000); AID 588473;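 active = activation of at least 50%, plus an integration ratio under a set limit after plate pattern correction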;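 note: plate controls were neutral control wells without compound for no effect and CRF at EC100 for full effect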
# RTF Ca sens act: increases calcium sensitivity of human cardiac regulated thin filaments; P19429+P45379; IANBD-labeled TnC RTF fluorescence at EC20 calcium; 0% EC20 calcium, 100% full calcium; activation, % at 7.2 µM; actives 0.24% (n = 340,000);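 active = activation above the mean over all tested compounds plus 3 SD, cut at about 30% in these data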;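 note: rise in fluorescence read as greater calcium sensitivity of cardiac thin filaments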
# RTF Ca sens inh: cardiac RTF calcium desensitization; IANBD-labeled cardiac RTF, Ca2+ fluorescence; inhibition, % at 7.15 µM; P19429+P45379; actives 0.12% (n = 340,000);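 active = inhibition above the mean inhibition of all tested compounds plus 3 SD, cut at about 17% in these data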;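 note: assay run at fixed EC70 calcium of 1.6 mM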
# ANO1 block: blocks the mouse calcium-activated chloride channel TMEM16A; Q8BHY3; HEK293 TMEM16A/YFP iodide influx fluorescence, ionomycin; normalized B-score (activity score, 25-100; higher = stronger inhibition) at 10 µM; actives 1.2% (n = 310,000); AID 588511;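 active = ratio plate-corrected score three or more library SD toward inhibition, starting fluorescence score within five deviations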;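 note: score derived from kinetic fluorescence span divided by baseline fluorescence per well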
# RTF inh confirm: cardiac RTF calcium sensitivity inhibition, confirmation; reconstituted cardiac thin filaments, calcium sensitivity fluorescence; AID 504635; shares compounds with RTF Ca sens inh; inhibition, % at 7.15 µM; actives 8% (n = 360); in the data active = inhibition above about 18%
# * hit, by the source's call; i = inactive; · = no result given. Shown are actives, neighbours in structure and some others; about 2.4% of the full set was active somewhere.
SMILES,CRFR2-BP antag,ANO1 activ,CRFR2-BP ag,RTF Ca sens act,RTF Ca sens inh,ANO1 block,others
CCNC(=S)NNC(=O)c1ccc(OC)cc1,-8.9,i,1.4,7.5,-8.7,i,
Cn1ncc(Cl)c1C(=O)Nc1ccc(CN2CCCCC2)cc1,9.5,i,1.4,-2.9,4.8,i,
Cc1c(CCC(=O)NCCCN2CCCC2=O)c(=O)oc2c(C)c(O)ccc12,0.2,i,1.1,6.7,-5.8,i,
O=C(O)CCNS(=O)(=O)c1ccccc1,2.2,i,-1.9,0.2,-2.1,i,
Cc1ccc(OCC(=O)NC2CCSc3ccccc32)cc1 (configuration not stated),4.3,i,-3.7,-2.5,-1.7,i,
CC(=O)Nc1cccc(OC(=O)c2ccoc2C)c1,-58.3,i,115.0*,6.4,-3.6,i,
N=c1c(S(=O)(=O)c2ccccc2)cc2c(=O)n3ccccc3nc2n1Cc1ccco1,6.6,i,88.6*,-0.3,-12.5,i,
COc1ccc(OC)c(-n2c(SCC(=O)N3CCc4ccccc43)nc3c(c2=O)SCC3)c1,21.9,i,1.1,1.1,39.8*,i,RTF inh confirm=-3.1
COc1cc(CNC2CCCC2)cc(OC)c1,1.9,i,0.3,-2.1,17.7*,i,RTF inh confirm=-1.9
CSc1c(C#N)sc(=S)n1-c1ccc(C)cc1,55.8*,i,1.8,7.3,-5.1,i,
COc1ccc(COc2cc(-c3cccc(OC)c3)nc3ccc(NC(=O)c4ccc(C)cc4)cc23)cc1,-7.8,i,1.6,32.5*,2.5,i,
Cc1ccccc1C(=O)N/N=C1/SCC(=O)N1Cc1ccccc1,4.5,i,-0.3,2.7,18.3*,i,RTF inh confirm=1.5
COCCCNC(=O)c1ccccc1Oc1ccccc1,-8.8,i,0.2,-3.0,-5.5,i,
COc1ccc(-c2nnc(SCc3c(C)noc3C)o2)cc1,-3.3,i,-1.6,0.3,18.2*,i,RTF inh confirm=-3.6
CC1(C)NC(=O)N(CNc2cc(Cl)ccc2Cl)C1=O,-12.8,i,-1.4,2.3,-9.7,i,
Cc1ccc(/C=C2/NC(=O)N(Cc3ccccc3)C2=O)s1,-54.6,i,-0.2,19.9,-33.7,i,
O=C(Nc1cccc(O)c1)c1ccc(NC(=O)c2cccs2)cc1,68.0*,i,-1.1,-2.4,0.9,i,
N#CC(C(=O)CCN1C(=O)C2CC=CCC2C1=O)c1nc2ccccc2[nH]1 (configuration not stated),1.9,i,-1.0,-1.5,10.7,i,
CCOc1cc(C#N)ccc1OCC(=O)N1CCN(C(=O)c2cccs2)CC1,5.7,i,0.7,0.8,-3.7,·,
CCN(C(=O)COC(=O)c1ccccc1Cc1ccccc1)C1CCS(=O)(=O)C1 (configuration not stated),-7.2,i,-0.3,1.7,-1.1,i,
CCCN1C=CC(=C/C=C(\C#N)C(=O)OCC)C=C1,·,·,·,·,·,i,
Cc1ccccc1C(=O)N1CCN(c2ccc(NC(=O)c3ccc4c(c3)OCCO4)cc2)CC1,-17.9,i,-0.8,1.0,3.2,25*,
O=C(NCc1ccco1)c1cc2sccc2n1Cc1ccccc1,32.4,i,0.0,-5.9,0.7,i,
Cc1ccc2nc(/C(C#N)=C\c3ccc([N+](=O)[O-])o3)[nH]c2c1,-97.9,i,54.9*,-2.5,-3.8,i,
CCOC(=O)c1c(-c2ccc(C)o2)csc1NC(=S)NC(=O)N(C)C,-34.6,i,-2.5,1.1,4.1,i,
SMILES,CRFR2-BP antag,ANO1 activ,CRFR2-BP ag,RTF Ca sens act,RTF Ca sens inh,ANO1 block,others
CC1CC(C)(C)N(C(=O)CSc2ccc(-c3ccc(F)cc3)nn2)c2ccccc21 (configuration not stated),-25.1,i,-0.6,-3.0,-10.6,100*,
Cc1ccc2c(CC(=O)Nc3sccc3C(N)=O)coc2c1,-57.9,i,94.7*,-0.1,-7.0,i,
Cc1ccc(OCCN2CCN(c3ncnc4sc(C)c(C)c34)CC2)cc1,12.5,i,1.1,-5.5,-8.4,i,
Cc1cc(C)c(OCC(=O)Nc2ccccc2N2CCCCC2)c(C)c1,-3.1,i,2.3,-10.2,1.2,i,
Cc1nc(CSc2nsc(/C=C/N(C)C)c2C#N)cs1,-11.6,i,1.8,0.3,-14.1,·,
O=C(O)C(Cc1ccccc1)Nc1ccc([N+](=O)[O-])cc1[N+](=O)[O-] (configuration not stated),53.2*,i,3.5,3.0,0.8,i,
CC(=O)Nc1ccc(NC(=O)CCc2c(C)noc2C)cc1,-7.3,i,-2.1,1.8,-5.7,·,
CC(=O)N(Cc1c(C#N)c2ccccc2n1C)c1ccccc1,3.6,i,-3.4,5.6,12.3,i,
COc1ccc(S(=O)(=O)N2CCCCCC2)cc1NC(=O)CN1C(=O)NC(C)(c2ccccc2)C1=O (configuration not stated),15.0,i,-0.9,-0.7,-14.3,i,
Cc1ccc[n+](-c2nc([O-])sc2C=O)c1,-54.9,i,92.2*,94.0*,-114.1,i,
N#C/C(=C\c1ccc([N+](=O)[O-])o1)c1nc2ccccc2[nH]1,-80.9,·,66.5*,·,·,i,
CN(/N=C/c1ccc(N(C)C)cc1)C1=NS(=O)(=O)c2ccccc21,-9.2,i,21.8,61.4*,-11.9,i,
Cc1ccc(S(=O)(=O)/N=C2\C=C(Nc3cccc(C(=O)O)c3)C(=O)c3ccccc32)cc1,37.7,i,-2.7,5.6,3.6,25*,
NS(=O)(=O)c1cccc(NC(=O)C(Cc2ccccc2)NC(=O)c2ccccc2)c1 (configuration not stated),1.8,i,-0.9,2.4,-7.4,i,
COC(C(=O)Nc1ccc(F)cc1)c1ccccc1 (configuration not stated),91.1*,i,0.3,-10.7,-1.3,i,
CCOC(=O)C(CCCCCOc1ccccc1[N+](=O)[O-])C(=O)OCC,19.0,i,-1.6,0.8,-11.2,i,
CCOC(=O)[C@@H]1[C@H]2COc3cc(OC)ccc3[C@H]2N2C(=O)N(c3ccc(C(F)(F)F)cc3)C(=O)[C@]12C,1.0,i,5.8,0.2,-15.7,·,
COCc1c(C(=O)NCCOc2ccc(Cl)cc2)oc2ccccc12,-1.3,i,-1.0,-0.8,4.5,·,
Cc1nc(C)n(C(C)CC(=O)O)n1 (configuration not stated),-27.5,i,0.0,-2.1,-3.0,i,
COc1ccc(NC(=O)COC(=O)c2ccc(Cl)c(S(N)(=O)=O)c2)c([N+](=O)[O-])c1,9.6,i,-6.4,-7.3,-20.3,i,
Cc1[nH]nc2c1-c1nc3ccccc3nc1C(C)(C)C2,-31.4,i,1.0,-7.8,13.0,25*,
